From PubChem BioAssay (NCATS)
Records with an inconclusive call do not appear. Where a call stands in place of a potency, no number is given. Calls of active or inactive are those of the source. Calls come from the whole dose curve; as a rule, active = well fitted inhibition curve with a large enough effect; inconclusive = small, poorly fitted or top-dose-only effect; inactive = flat fitted curve, though single readings scatter.

Each molecule was assayed against Calcium and integrin-binding protein 1 (Homo sapiens) (UniProt Q99828) (assay: Primary qHTS for Identification of Calcium Integrin Binding Protein 1 (CIB1) Competitor (AID 1508620;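 note: GST tagged CIB1 binding a fluorescein labelled alphaIIb integrin peptide tracer; top concentration of the series differs between compounds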)). Conditions: CIB1-GST / FITC-alphaIIb peptide fluorescence polarization; series mostly up to 114 µM.
Calcium and integrin-binding protein 1 (Homo sapiens), sequence (Q99828 whole entry, looked up): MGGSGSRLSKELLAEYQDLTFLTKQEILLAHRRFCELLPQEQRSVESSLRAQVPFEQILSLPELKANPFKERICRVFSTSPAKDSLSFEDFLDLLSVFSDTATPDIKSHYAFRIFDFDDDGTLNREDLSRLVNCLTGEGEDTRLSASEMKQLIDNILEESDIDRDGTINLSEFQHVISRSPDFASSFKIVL
Procedure, shortened: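 CIB1-GST (1 uM final) and compound incubated 15 min at room temperature before adding FITC-alphaIIb peptide tracer (100 nM final). Competition for binding read by fluorescence polarization (ex 480, em 540) after another 15 min at room temperature.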

| Structure (SMILES) | Potency |
| --- | --- |
| c1ccc(CNCc2nnc(-c3cc4ccccc4[nH]3)o2)cc1 | inactive |
| CC(C)c1ccccc1-c1nccc(NCc2ccc(-c3ccnc(C(F)(F)F)c3)cc2)n1 | inactive |
| Cc1cccc(-n2cnc3cc(C(=O)N4CCC(Br)CC4)ccc32)c1 | inactive |
| CCOc1ccccc1-c1nnc2n1N=C(c1ccc(OC)c(OC)c1)CS2 | inactive |
| O=C1CCCC2=C1C1(CCSC1)N=C(Nc1nc3ccccc3o1)N2 (stereo not given) | inactive |
| O=C1CCCC2=C1C1(CCCC1)N=C(Nc1nc3ccccc3n1Cc1ccccc1)N2 | inactive |
| COc1ccc2ncnc(NCC3CCCO3)c2c1-c1ccc2c(c1)OCO2 (stereo not given) | inactive |
| Cc1ccc2c(c1)/C(=C\c1cc(Cl)c(O)c(Cl)c1)C(=O)N2 | inactive |
| FC(F)(F)c1cc(-c2ccc(CNc3nc(-c4ccncc4)nc4ccccc34)cc2)ccn1 | inactive |
| FC(F)(F)c1cccc(-c2nc(NCc3ccc(-c4cccnc4)cc3)c3ccccc3n2)c1 | inactive |
| Cc1ccccc1-c1ccc(NC(=O)c2cccs2)cn1 | inactive |
| FC(F)(F)c1cccc(-c2ccc(CNc3nc(-c4ccccc4C(F)(F)F)nc4ccccc34)cc2)c1 | inactive |
| CN1CCN(c2cccc(CNc3nn4c(=O)c5ccccc5nc4s3)c2)CC1 | inactive |
| COc1ccc(C2Nc3ccccc3C(=O)N2Cc2ccco2)cc1COc1c(C(C)C)cccc1C(C)C (stereo not given) | inactive |
| Cc1cnc(-c2ccccc2C(C)C)nc1NCC1CCN(C2COC2)CC1 | inactive |
| COc1cccc(C2c3c(ncn(-c4ccc(Br)cc4)c3=N)Oc3ccc4ccccc4c32)c1 (stereo not given) | inactive |
| O=c1c2ccccc2nc(-c2ccccc2O)n1Cc1ccccc1 | inactive |
| O=C(O)c1cccnc1SC1=NS(=O)(=O)c2ccccc21 | inactive |
| CCOC(=O)c1ccc(-c2ccc3ncnc(N(C)Cc4ccc(C)o4)c3c2)o1 | inactive |
| O=C(Nc1ccc(F)c(C(F)(F)F)c1)Nc1nc(-c2ccncc2)cs1 | inactive |

| Structure (SMILES) | Potency |
| --- | --- |
| Cc1ccnc(NC(=S)NCCN(C)c2cccc(C(F)(F)F)c2)c1 | inactive |
| COC(=O)c1ccc2nc(NC3=NC(c4[nH]ncc4Cl)C4=C(CCCC4=O)N3)oc2c1 (stereo not given) | inactive |
| Cc1cccc2c1NC(=O)/C2=C/c1cc(Cl)c(O)c(Cl)c1 | inactive |
| Cc1cc(NS(=O)(=O)c2ccc(NC(=O)CCc3ccc(Cl)c(Cl)c3)cc2)no1 | inactive |
| Oc1ccc(COC2CCN(Cc3ccccc3)C2)c2cccnc12 (stereo not given) | inactive |
| CC(C)(C)OC(=O)Cc1nnc(CNC(=O)c2ccccc2)s1 | inactive |
| CC(=O)Nc1cccc(S(=O)(=O)N2CCCN(S(=O)(=O)c3ccc4c(c3)OCCO4)CC2)c1 | inactive |
| COC(=O)c1nc(Nc2cc(F)cc(F)c2)nc(NC2CCCC2)n1 | inactive |
| Cc1cccc(-n2cnc3cc(C(=O)N4CCCC(C)(C)C4)ccc32)c1 | inactive |
| COc1ccc(C2Nc3ccccc3C(=O)N2Cc2ccco2)cc1COc1c(C)cc(NC(C)=O)cc1C (stereo not given) | inactive |
| Nc1c(-c2ccccc2)cc[nH]c1=O | inactive |
| CN(Cc1ccco1)c1ncnc2ccc(-c3ccc4c(c3)OCCO4)cc12 | inactive |
| CCc1ccc(NC(=O)c2cnn3c(C)cc(C)nc23)cc1 | inactive |
| Cc1cc(C)nc(NC(=S)N2CCN(c3ccc(Cl)cc3[N+](=O)[O-])CC2)c1 | inactive |
| COc1cccc(NC(=S)N2CCN(c3ccc(C(F)(F)F)cc3[N+](=O)[O-])CC2)n1 | inactive |
| N#Cc1ccc(-c2ccc(CNc3ccc(N4CCC(C(F)(F)F)CC4)cc3)o2)cc1 | inactive |
| Cc1cc(C)nc(NC(=S)N2CCN(c3ccc4cn(C)nc4c3)CC2)c1 | inactive |
| COc1ccc(Cn2c(C)nnc2-c2cnn(C)c2N)cc1OC | inactive |
| CS(=O)(=O)c1ccc(C(=O)OCC(=O)N2Cc3ccccc3C2)cc1[N+](=O)[O-] | inactive |
| CCC(=O)C1CCCN(C(=O)CC(c2ccc3c(c2)OCO3)c2c(O)cc(OC)cc2OC)C1 (stereo not given) | inactive |
